The values below come from ChEMBL document CHEMBL4513146, “CO-ADD screening of Karazin Kharkiv National University (Ukraine) compounds”.

In one experiment the test system is Klebsiella pneumoniae. As to conditions: Concentration 32 ug.mL-1;; ASSAY_TEST Inhibition of Bacterial Growth; detection method Absorption (OD600); MEDIA CAMHB; plate type 384well; NBS; CORNING #3640; time 18 hr.
For the next experiment, the system named is Candida albicans. The settings on record: Concentration 32 ug.mL-1; ASSAY_TEST Inhibition of Fungal Growth; detection method Absorption (OD530).
Another experiment concerns Cryptococcus neoformans. The settings on record: Concentration 32 ug.mL-1; ASSAY_TEST Inhibition of Fungal Growth; detection method Resazurin; Absorption (OD600-OD570); plate type 384well; NBS; CORNING #3640. (In general: The colour change of resazurin is a common sign of viable cells or microbes.)

A word on the Inhibition: it is the change of the read-out against control, counted positive when it falls.

Potency and affinity values are given separately.

As for `Cc1nnc2c(S(=O)(=O)N(Cc3cccc(F)c3)c3ccc(C(C)C)cc3)cccn12`, the Inhibition in the experiment on Klebsiella pneumoniae is on record as 9.6%; in the experiment on Candida albicans, 6.76%; in the experiment on Cryptococcus neoformans, -6.4%.
In the same order, the values of `COc1ccc(NC(=O)c2ccc3nn(CC(=O)Nc4ccc(C(C)C)cc4)c(=O)n3c2)cc1` are 5.27%, 10.58% and -13.36%.
For `Cc1ccccc1Cn1nc2ccc(-c3ccccc3)nn2c1=O`, the Inhibition was 7.15% in the experiment on Klebsiella pneumoniae, 0.4% in the experiment with Candida albicans and -8.99% in the experiment on Cryptococcus neoformans.
For the molecule `COc1ccccc1N1CCN(C(=O)Cn2nc3c(Sc4cccc(C)c4)nccn3c2=O)CC1`, the Inhibition with Klebsiella pneumoniae was -0.72%; in the experiment with Candida albicans, 2.52%; in the experiment with Cryptococcus neoformans it was -34.84%.
As to `CC(C)Cn1c(=O)c2sccc2n2c(=O)n(CC(=O)NC(C)C)nc12`, the Inhibition with Klebsiella pneumoniae is 6.06%; with Candida albicans it was 1.49%; with Cryptococcus neoformans it was -7.6%.
Take `COc1ccc(NC(=O)CSc2nnc3c(=O)n(-c4ccccc4)ccn23)cc1OC`: the Inhibition in the experiment on Klebsiella pneumoniae was 12.94%; in the experiment on Candida albicans, 3.46%; with Cryptococcus neoformans, -16.1%.
For `Cn1c(=O)c2ccc(C(=O)NC3CCCCC3)cc2n2c(=O)n(CC#N)nc12`, the figures for the Inhibition with Klebsiella pneumoniae, in the experiment on Candida albicans and in the experiment on Cryptococcus neoformans were 3.72%, 1.15% and -18.77%, respectively.
Consider `CCOc1ccccc1CNC(=O)CCc1nnc2ccc(-c3ccc(C)cc3)nn12`, for which the Inhibition is listed as 6.87% in the experiment on Klebsiella pneumoniae, 2.37% with Candida albicans and -5.38% in the experiment on Cryptococcus neoformans.
For `CCOC(=O)c1ccc(NC(=O)CSc2nnc3c4cc(-c5ccc(OC)cc5)nn4ccn23)cc1` the same measures were 14.8%, -1.16% and -22.98%.
For the molecule `CCOC(=O)C1CCCN(C(=O)Cn2nc3n(CC(C)C)c(=O)c4sccc4n3c2=O)C1` (stereo not drawn), the Inhibition is listed as 8.18% in the experiment on Klebsiella pneumoniae, -1.48% with Candida albicans and -14.07% in the experiment with Cryptococcus neoformans.
With `CCCCc1ccc(NC(=O)CSc2nc3ccccc3n3c(CC)nnc23)cc1`, the results for the Inhibition in the experiment with Klebsiella pneumoniae, in the experiment with Candida albicans and in the experiment on Cryptococcus neoformans were 13.43%, 1.28% and -16.72%, respectively.
For `Cc1ccc(-c2ccc3nn(CC(=O)Nc4ccccc4)c(=O)n3n2)cc1C` the same measures were 3.8%, -1.46% and -10.8%.
For `N#Cc1ccc(NC(=O)CSc2nnc3c4cc(-c5ccc(F)cc5)nn4ccn23)cc1`, the Inhibition in the experiment on Klebsiella pneumoniae is on record as 11.54%; with Candida albicans it was 18.84%; in the experiment on Cryptococcus neoformans it was -16.45%.
For `CN(C)c1nc2ccccc2n2c(=O)n(CC(=O)Nc3ccc4c(c3)OCO4)nc12` the same measures were 0.98%, -0.89% and -12.71%.
In the same order, the values of `CCc1ccc(N(Cc2cccc(OC)c2)S(=O)(=O)c2cccn3cnnc23)cc1` are 14.16%, 4.11% and -10.89%.
Turning to `CCOc1ccc(NC(=O)Cn2nc3c(Sc4ccc(C)cc4C)nccn3c2=O)cc1`, the Inhibition in the experiment with Klebsiella pneumoniae was 3.27%; in the experiment on Candida albicans, 6.36%; in the experiment with Cryptococcus neoformans, -11.66%.
With `CCc1nnc2c(S(=O)(=O)N(Cc3ccccc3Cl)c3ccccc3)cccn12`, the values for the Inhibition in the experiment with Klebsiella pneumoniae, in the experiment on Candida albicans and in the experiment with Cryptococcus neoformans were 6.34%, 3.28% and -4.36%, respectively.
`Cc1cc2nn(CC(=O)Nc3ccccc3F)c(=O)n2c(Nc2ccc(F)c(C)c2)n1`: the Inhibition in the experiment with Klebsiella pneumoniae was 9.21%; in the experiment with Candida albicans, 7.27%; in the experiment with Cryptococcus neoformans, -5.54%.
Consider `O=C(Cn1nc2ccc(-c3ccc(Cl)cc3)nn2c1=O)N1CCN(c2ccccc2)CC1`, for which the results for the Inhibition in the experiment with Klebsiella pneumoniae, in the experiment on Candida albicans and with Cryptococcus neoformans were -0.57%, -1.89% and -9.03%, respectively.
Turning to `Cc1cc(Nc2ccc(F)cc2)nc2nn(CCc3ccccc3)c(=O)n12`, the Inhibition in the experiment on Klebsiella pneumoniae is on record as 16.97%; with Candida albicans, 1.44%; with Cryptococcus neoformans, -10.99%.
For `Cc1ccc(Cl)cc1NC(=O)CSc1nc2ccccc2n2c(C(C)C)nnc12` the same measures were 7.66%, 11.96% and -19.47%.
For `CC(C)c1ccc(NC(=O)CSc2nnc3c(=O)n(-c4ccccc4)ccn23)cc1` the same measures were 7.22%, -0.59% and -12.85%.
For `COc1ccccc1-n1ccn2c(SCC(=O)c3ccc(C)cc3C)nnc2c1=O` the same measures were 6.45%, 3.89% and -10.37%.
`COc1cccc(-n2ccn3c(SCC(=O)Nc4cc(Cl)ccc4OC)nnc3c2=O)c1`: the Inhibition in the experiment on Klebsiella pneumoniae was 5.24%; in the experiment with Candida albicans, 13.1%; with Cryptococcus neoformans it was -11.15%.
For `COc1ccc(N2CCN(C(=O)Cn3nc4c(Oc5cccc(C)c5C)nccn4c3=O)CC2)cc1` the same measures were 15.7%, -0.29% and -13.03%.
In the same order, the values of `COc1ccc(N(Cc2cccc(F)c2)S(=O)(=O)c2ccc3nnc(C)n3c2)cc1` are 0.18%, 7.1% and -3.46%.
In the same order, the values of `COc1ccc(CNC(=O)Cn2nc3c(Sc4ccc(C)cc4C)nccn3c2=O)cc1` are 6.84%, -0.37% and -7.66%.
In the case of `Cc1nnc2ccc(S(=O)(=O)N(Cc3ccccc3F)c3ccc(F)cc3)cn12`, the values for the Inhibition in the experiment on Klebsiella pneumoniae, in the experiment on Candida albicans and with Cryptococcus neoformans were 5.62%, 1.21% and -9.05%, respectively.
For `COc1ccc(NC(=O)Cn2nc3c(Sc4ccccc4)nccn3c2=O)c(OC)c1` the same measures were 2.54%, 2.27% and -16.55%.
In the same order, the values of `O=C(CCc1nnc2ccc(-c3ccc(Cl)cc3)nn12)NCc1ccc(F)cc1Cl` are 20.9%, 0.76% and -15.23%.
Regarding `Cc1cc(C)c(NC(=O)CSc2nnc3ccc(C(=O)Nc4cccc(F)c4)cn23)c(C)c1`, the Inhibition with Klebsiella pneumoniae was 4.12%; with Candida albicans, 1.89%; in the experiment on Cryptococcus neoformans it was -5.55%.
